Compounds with a hit are over-represented: about 4.1% of the library has one in this group of screens.
LEDGF integ inh – blocks HIV-1 LEDGF/p75-dependent DNA integration | TR-FRET IN-LEDGF/p75 DNA integration, Eu/Cy5 | inhibition, % at 3.7 µM | 0.64% of 370,000 active;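 active = inhibition above the screen-wide mean plus 3 SD, cut at about 13% in these data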;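 also: signal is the Cy5 over europium emission ratio at 671 and 618 nm; 0% = plate median of compound wells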
rCAG RNA binder – binds r(CAG) RNA repeats; r(CAG) RNA repeat, TO-PRO-1 dye displacement fluorescence; inhibition, % at 3 µM; 1.3% of 370,000 active; AID 651821;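 active = inhibition above the plate cutoff, the mean of all test compounds on that plate plus 3 SD, cut at about 35% in these data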;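 also: 0% = DMSO alone and 100% = 100 µM mitoxantrone as full dye displacement; higher means more dye released from RNA so lower well fluorescence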
UHRF1 MBD2 ctr – blocks human UHRF1 binding to methylated DNA. inhibition, % at 4.4 µM. 0.75% of 370,000 active. UHRF1 binding to methylated oligo, TR-FRET. Q96T88; in the data active = inhibition above about 21%;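 also: UHRF1 SRA domain binding a hemimethylated CpG hairpin DNA probe; 0% = median of test compound wells and 100% = reference inhibitor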
PRMT1 inh – inhibitors of human PRMT1; Q99873; inhibition, % at 2.79 µM; AID 652257; recombinant PRMT1, activity-based probe fluorescence polarization; 1.3% of 370,000 active;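 active = inhibition above about 21% made by adding two undisclosed values, limit read from the data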
ABHD5-PLIN5 inh – ABHD5-PLIN5 protein interaction inhibition; Split G. princeps luciferase complementation, luminescence, 4 h; inhibition, % at 4 µM; 0.78% of 360,000 active; AID 602281;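 active = inhibition above the mean inhibition across every tested compound plus 3 SD, cut at about 22% in these data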;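 also: 0% = DMSO only wells and the 100% control is not disclosed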
MBD2 inh – inhibitors of human MBD2 binding to methylated oligonucleotide | TR-FRET | inhibition, % at 4.4 µM | 0.31% of 370,000 active | AID 686964; in the data active = inhibition above about 13%
Target sequence (Q9UBB5 whole entry, looked up): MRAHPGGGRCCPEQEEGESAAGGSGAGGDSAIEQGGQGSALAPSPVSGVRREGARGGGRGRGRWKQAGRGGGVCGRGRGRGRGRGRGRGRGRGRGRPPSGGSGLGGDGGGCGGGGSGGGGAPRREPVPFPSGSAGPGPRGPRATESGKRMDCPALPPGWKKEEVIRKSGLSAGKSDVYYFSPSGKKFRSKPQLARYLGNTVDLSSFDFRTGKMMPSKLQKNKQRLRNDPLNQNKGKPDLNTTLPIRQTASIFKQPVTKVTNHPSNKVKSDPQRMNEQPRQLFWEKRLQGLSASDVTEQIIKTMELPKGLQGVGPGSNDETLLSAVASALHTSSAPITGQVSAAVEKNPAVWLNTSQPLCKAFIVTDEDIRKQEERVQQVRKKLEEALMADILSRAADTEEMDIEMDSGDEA
ABHD5 PLIN5 conf – ABHD5-PLIN5 interaction inhibition, confirmed; 67% of 2,200 active; shares compounds with ABHD5-PLIN5 inh; biochemical ABHD5-PLIN5 interaction, luminescence; inhibition, % at 4 µM; AID 651612; in the data active = inhibition above about 23%;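 also: 0% = DMSO vehicle wells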
HNF4 counter – active in HNF4 split-luciferase counter-screen for ABHD5-PLIN5 inhibitors. shares compounds with ABHD5-PLIN5 inh. HNF4 dimerization, luminescence, biochemical. inhibition, % at 4 µM. 77% of 2,200 active;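 active = mean inhibition across replicate wells exceeding the computed hit threshold, cut at about 13% in these data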;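 also: light from luciferase halves that rejoin when HNF4 fusion proteins dimerize; 0% = DMSO only wells and the 100% control is not given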
rCAG bind conf – r(CAG) RNA repeat binding, confirmation; inhibition, % at 3 µM; AID 652065; shares compounds with rCAG RNA binder; 70% of 4,300 active; TO-PRO-1 dye displacement fluorescence;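 active = inhibition above a per-plate cutoff, the mean inhibition of sample wells plus 3 SD, cut at about 35% in these data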;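 also: loss of TO-PRO-1 fluorescence as compound displaces dye from 1x1 AA loop RNA; 0% = DMSO only wells and 100% = 100 µM mitoxantrone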
DNA CAG counter – disrupts DNA CAG TO-PRO-1 complex, flagging rCAG hits | d(CAG) DNA oligo TO-PRO-1 dye displacement, fluorescence | 94% of 4,300 active | inhibition, % at 3 µM | shares compounds with rCAG RNA binder | AID 652068;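 active = inhibition above its plate's cutoff, the mean test-well inhibition plus 3 SD, cut at about 4.8% in these data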;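 also: 0% = DNA dye mix with DMSO and 100% = 100 µM mitoxantrone; hits displace the dye from DNA and so lower well fluorescence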
PRMT1 confirm – PRMT1 (human) inhibition, FP confirmation | shares compounds with PRMT1 inh | recombinant His-PRMT1, activity-based probe fluorescence polarization | inhibition, % at 2.79 µM | 42% of 3,300 active | AID 687036;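 active = mean inhibition across replicates above the hit cutoff derived for the earlier primary screen, cut at about 22% in these data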
* hit, by the source's call; . = no result given.

SMILES	LEDGF integ inh	rCAG RNA binder	UHRF1 MBD2 ctr	PRMT1 inh	ABHD5-PLIN5 inh	MBD2 inh	ABHD5 PLIN5 conf	HNF4 counter	PRMT1 confirm	others
Cc1ccsc1C(=O)NNC(=O)c1ccc(NS(=O)(=O)c2cccs2)cc1	-3	7	-5	0	7	-1	.	.	.
CC1=C(C(=O)Nc2ccccc2)C(c2ccc(Cl)cc2)n2c(s/c(=C/c3cccc(OCC(=O)O)c3)c2=O)=N1 (configuration not stated)	3	67*	-1	26*	27*	3	49*	29*	5	rCAG bind conf=87*;DNA CAG counter=63*
COC(=O)[C@@H]1[C@H](O[Si](C)(C)C(C)(C)C)C2OC2C[C@H]1S(=O)(=O)c1ccccc1 (some centres not stated)	0	.	-3	3	.	3	.	.	.
CC1CCC2(CCC(=O)N2CCCO)CC1 (configuration not stated)	-1	1	0	2	.	2	.	.	.
CN=C1S/C(=C/c2cc(C)n(Cc3ccccc3)c2C)C(=O)N1C	7	.	-3	-2	.	-3	.	.	.
CC(=O)Nc1ccc2c(c1)Cc1cc(N3C(=O)C=CC3=O)ccc1-2	-4	8	-2	91*	35*	-2	45*	104*	95*
Cn1c(=O)c2[nH]c(-c3ccccc3Cl)c(O)c2n(C)c1=O	3	-14	-1	13	-1	3	.	.	.
c1ccc(Oc2cc(-n3cncn3)ncn2)cc1	1	-3	3	-2	-8	0	.	.	.
CC(C)(C)NC(=O)C(c1ccccc1)n1c(=O)c(-c2ccco2)nc2ccccc21 (configuration not stated)	1	36*	-6	26*	75*	-2	77*	26*	16
CC/C=C\[C@H](O)[C@H](O)C1=C(C)C(=O)[C@]2(O1)C(=O)N[C@@](OC)(C(=O)c1ccccc1)[C@@H]2O	-1	1	0	7	.	3	.	.	.
Cc1oc(=O)c(NC(=O)c2cccc(Cl)c2)cc1C(=O)c1ccccc1	3	7	-3	51*	34*	-4	18	100*	24*
Cc1ccc(/C=C/C(=O)NCCc2cccc(Cl)c2)o1	-4	0	1	46*	40*	5	68*	79*	90*
CCCCCN1CCCCC(NC(=O)c2cccc(C(F)(F)F)c2)C1=O (configuration not stated)	-2	-4	-1	-7	.	-2	.	.	.
COc1cc(-c2nnc(COC(=O)c3cc(C)no3)o2)cc(OC)c1OC	-1	2	-1	8	13	3	.	.	.
O=c1c2ccccc2sn1-c1ccc(Cl)cc1	3	2	-3	90*	48*	6	76*	118*	86*
O=C(O)c1ccc(Nc2cc(Cl)c3nonc3c2[N+](=O)[O-])cc1	2	4	-2	63*	31*	-11	63*	95*	32*
COc1ccc(NC(=O)CCc2nnc3ccc(N4CCC(C)CC4)nn23)cc1	-5	-6	0	1	10	4	.	.	.
O=C(NC1CCCCC1)C(c1cccc2ccccc12)n1c(=O)c(-c2ccco2)nc2ccccc21 (configuration not stated)	3	35*	-7	29*	87*	1	85*	9	19
Cc1ccc(S(=O)(=O)CCC(=O)c2cccc([N+](=O)[O-])c2)cc1	1	-2	-2	83*	33*	2	65*	98*	91*
O=C1N2CCCc3cccc(c32)C12Nc1ccccc1S2 (configuration not stated)	-2	-1	0	40*	61*	-2	-4	-4	23*
Cc1ccc(S(=O)(=O)C=CS(=O)(=O)c2ccc(C)cc2)cc1	0	5	-1	90*	37*	0	68*	108*	95*
CC[C@@H]1Cc2[nH][nH]c(=O)c2[C@H](c2ccc(Cl)cc2)O1	0	9	-8	2	-3	-4	.	.	.
CC(C)(C)c1ccc(-c2nnc(SCc3ccccc3)n2Cc2ccco2)cc1	-1	2	2	6	.	-2	.	.	.
Cc1nc2sc(C(c3ccccc3)N3CC(C)OC(C)C3)c(O)n2n1 (configuration not stated)	0	-3	2	0	1	3	.	.	.
O=S(=O)(/C=C/C=C/S(=O)(=O)c1ccccc1)c1ccccc1	-2	4	0	25*	90*	3	91*	111*	28*
SMILES	LEDGF integ inh	rCAG RNA binder	UHRF1 MBD2 ctr	PRMT1 inh	ABHD5-PLIN5 inh	MBD2 inh	ABHD5 PLIN5 conf	HNF4 counter	PRMT1 confirm	others
O=C(COC(=O)/C=C/c1ccco1)NCc1ccccc1	1	3	0	4	1	-4	.	.	.
COC(=O)C1=C(C)N(C)C(=NCc2cc(OC)c(OC)c(OC)c2)NC1c1ccc(C(F)(F)F)cc1 (configuration not stated)	0	7	1	0	.	5	.	.	.
Cc1ccc(-n2sc3cc(F)ccc3c2=O)c(C)c1	-4	3	-1	92*	66*	-3	63*	116*	81*
COC(=O)[C@]12C[C@H](CC(=O)N3CCN(C(=O)c4ccco4)CC3)C(=O)N(CCC3=CCCCC3)C1=C[C@H](C(C)C)O[C@@H]2C1CC1	-4	6	3	-4	.	6	.	.	.
CN1\C(=C/C=C/C=C/C=[N+](C)C)C(C)(C)c2ccccc21	7	-337	-12	33*	24*	-7	49*	38*	43*
Cc1ccc(SC(CC(=O)c2ccc(C)cc2)C(=O)O)cc1 (configuration not stated)	1	11	3	59*	69*	-1	29*	73*	69*
COc1ccccc1C(=O)N1CCN(C(=O)[C@@H](Cc2ccccc2)NC(=O)[C@H]2O[C@@H](n3ccc(=O)[nH]c3=O)[C@H](O)[C@@H]2O)CC1	7	2	1	-10	.	-3	.	.	.

Assay outcomes as filed in PubChem BioAssay.
